Out of some 390,000 compounds screened, about 2,600 (0.67%) were called active. This excerpt belongs to a sample that is enriched for actives. Values without a mark were called inactive.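 The calls were made as follows: active = mean inhibition of replicates at least 50% and at least half of replicates each reaching 50%; inconclusive = half or more replicates reach 50% but mean below 50%; inactive = the rest.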
target: Transforming acidic coiled-coil-containing protein 3 (Homo sapiens) (UniProt Q9Y6A5); assay: inhibitors of ARNT PAS-B binding to TACC3 – biochemical, AlphaScreen, single concentration, primary screen (AID 623870); settings: AlphaScreen His-ARNT PAS-B/GST-TACC3 binding, luminescence; at 9.99 µM; stronger effect = higher value; TACC3 fragment carries E629A point mutation;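 also: 0% = complete ARNT plus TACC3 wells and 100% = ARNT alone without TACC3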

Which inhibition does the source give for `O=C(NNc1nc(N2CCCC2)nc(N2CCCC2)n1)c1ccccc1` here?
The inhibition was -2.38%.

`COc1ccc(C)cc1NC(=O)CSc1nnc2ccc(-c3ccccn3)nn12` was tested. Which inhibition did it give?
Its inhibition is 12.1%.

With `O=C(c1cccs1)N(C(=O)c1cccs1)c1ccccn1` as the compound, how does the inhibition read?
Its inhibition is 0.575%.

For `CCCn1nc(C(=O)OCc2nc(N)nc(Nc3ccccc3C)n2)c2ccccc2c1=O`, which inhibition is on record?
The inhibition was 10.3%.

How did the inhibition turn out when `C[C@@H]1CN([C@@H](C)CO)C(=O)CCCn2cc(nn2)CO[C@H]1CN(C)C(=O)Nc1ccc(N2CCCCC2)cc1` was run?
The inhibition was 4.48%.

For `O=C(NCc1cccnc1)c1nc(-c2cccs2)no1`, which inhibition is on record?
The inhibition was -5.94%.

Which inhibition does the source give for `C[C@H](CO)N1C[C@H](C)[C@H](CN(C)C(=O)C2CCOCC2)Oc2ncc(-c3ccccc3)cc2C1=O` here?
Its inhibition is -4.96%.

How did the inhibition turn out when `Cc1ncc(CO)c(/C=N/NC(=O)c2cccc(S(=O)(=O)N3CCCC3)c2)c1O` was run?
The inhibition was 75.9% (active).

For `Cn1c(=NC(=O)c2ccco2)sc2cccc(F)c21`, which inhibition is on record?
Its inhibition is -2.41%.

How did the inhibition turn out when `CCOC(=O)N1CCN(C(c2cccnc2)c2ccc3cccnc3c2O)CC1` (stereo not drawn) was run?
Its inhibition is 61.4% (active).

For `C[C@H](CO)N1C[C@H](C)[C@@H](CN(C)C(=O)C2CCCCC2)Oc2cc(C3=CCCC3)ccc2S1(=O)=O`, which inhibition is on record?
The inhibition was 5.91%.

Which inhibition does the source give for `COc1ccccc1NC(=O)N[C@H]1CC[C@H](CCNC(=O)Cc2ccccn2)O[C@@H]1CO` here?
Its inhibition is 6.44%.

`C/C=C/c1cnc2c(c1)C(=O)N([C@@H](C)CO)C[C@@H](C)[C@H](CN(C)Cc1ccccc1)O2` was tested. Which inhibition did it give?
The inhibition was -2.09%.

With `CCOC(=O)c1ccc(Nc2cc3ccccc3c(=O)[nH]2)cc1` as the compound, how does the inhibition read?
The inhibition was 4.54% (active).

Which inhibition does the source give for `O=C(NNC(=S)Nc1ccccc1)c1cccc(S(=O)(=O)N2CCOCC2)c1` here?
Its inhibition is 0.545%.

For `Cc1c(NC(=O)CN2C(=O)C(=O)N(Cc3ccccc3)C2=O)c(=O)n(-c2ccccc2)n1C`, which inhibition is on record?
Its inhibition is 0.167%.

With `CCN1CCN(C(c2cccnc2)c2cc(Cl)c3cccnc3c2O)CC1` (stereo not drawn) as the compound, how does the inhibition read?
The inhibition was 55.4% (active).

How did the inhibition turn out when `C[C@H](CO)N1C[C@H](C)[C@@H](CN(C)CC2CCCCC2)Oc2ccc(NS(=O)(=O)c3cccs3)cc2CC1=O` was run?
The inhibition was 8.01%.

For `CCS(=O)(=O)Nc1ccc2c(c1)C(=O)N(C)[C@@H]1CC[C@H](CC(=O)N[C@H]3CCN(Cc4ccccc4)C3)O[C@@H]1CO2`, which inhibition is on record?
Its inhibition is 4.57%.

For `CN(c1ccccc1)S(=O)(=O)c1ccc(C(=O)N2CCN(c3ccccc3Cl)CC2)cc1`, which inhibition is on record?
Its inhibition is -20.3%.

With `Cn1c(=O)c2c(nc(N/N=C/c3cccs3)n2Cc2ccc(Br)cc2)n(C)c1=O` as the compound, how does the inhibition read?
The inhibition was 12.7%.

`Cn1c(N)c(C(=O)COC(=O)c2cnc(Cl)c(Cl)c2)c(=O)n(C)c1=O` was tested. Which inhibition did it give?
Its inhibition is 45.8% (active).

`C[C@@H]1CN([C@H](C)CO)C(=O)c2cc(NC(=O)Cc3cn(C)c4ccccc34)ccc2O[C@@H]1CN(C)S(=O)(=O)c1cccs1` was tested. Which inhibition did it give?
The inhibition was -11.1%.

For `CCn1cc(/C=C2/SC(=S)NC2=O)c(C)n1`, which inhibition is on record?
Its inhibition is 23.8% (active).

With `C[C@@H]1CN([C@@H](C)CO)C(=O)c2cccc(NC(=O)c3ccncc3)c2O[C@H]1CN(C)S(=O)(=O)c1ccc(F)cc1` as the compound, how does the inhibition read?
The inhibition was -8.57%.

Which inhibition does the source give for `C[C@H](CO)N1C[C@H](C)[C@H](CN(C)S(C)(=O)=O)Oc2c(NC(=O)Nc3cccc4ccccc34)cccc2C1=O` here?
The inhibition was 8.09%.

`COc1c(O)cc2oc(-c3ccc(O)c(O)c3)cc(=O)c2c1O` was tested. Which inhibition did it give?
The inhibition was 36.8% (active).

For `CO[C@@H]1CN(C)C(=O)c2cc(NS(=O)(=O)Cc3ccccc3)ccc2OC[C@H](C)NC[C@H]1C`, which inhibition is on record?
The inhibition was 1.43%.

For `Cc1ccc(OCC(=O)N2CCN(C(=O)c3cccnc3)CC2)cc1`, which inhibition is on record?
The inhibition was -5.09%.

How did the inhibition turn out when `CN1C[C@H]2[C@@H](c3ccccc31)[C@@H](CO)N2Cc1ccccc1` was run?
The inhibition was 2.13%.

`Oc1cccc(/C=N/Nc2ccc(Cl)nn2)c1O` was tested. Which inhibition did it give?
The inhibition was 53.7% (active).

`O=C(Nc1ccccc1)Oc1cccc2cccnc12` was tested. Which inhibition did it give?
The inhibition was -7.89%.

For `CC(=O)Nc1ccc2c(c1)C(=O)N(C)[C@H]1CC[C@@H](CC(=O)NCC3CC3)O[C@H]1CO2`, which inhibition is on record?
The inhibition was -14.7%.

Which inhibition does the source give for `O=C(O)c1ccc2c3c(cccc13)C(=O)N(OS(=O)(=O)c1ccccc1)C2=O` here?
Its inhibition is 67.5% (active).

How did the inhibition turn out when `COc1ccc(S(=O)(=O)N(C)C[C@H]2OCCCC[C@@H](C)Oc3ccc(NC(=O)CCC(F)(F)F)cc3C(=O)N([C@@H](C)CO)C[C@H]2C)cc1` was run?
Its inhibition is -1.27%.

How did the inhibition turn out when `COCCNC(=O)C[C@H]1CC[C@@H]2[C@@H](COc3ccc(NC(=O)C4CCOCC4)cc3C(=O)N2C)O1` was run?
Its inhibition is -6.26%.

For `O=[N+]([O-])c1cc(Cl)cc(/C=N/NC(=S)Nc2cc(S(=O)(=O)N3CCOCC3)ccc2Cl)c1O`, which inhibition is on record?
Its inhibition is 41.4%.

With `COc1ccc(NC(=O)N(C)C[C@H]2Oc3c(NC(=O)NC(C)C)cccc3C(=O)N([C@@H](C)CO)C[C@H]2C)cc1` as the compound, how does the inhibition read?
Its inhibition is -14%.
